Screens as filed in PubChem.
Shown are actives, neighbours in structure and some others; about 12% of the full set was active somewhere.
Sm TGR inh – qHTS Assay for the Inhibitors of Schistosoma Mansoni Peroxiredoxins; Schistosoma mansoni thioredoxin glutathione reductase (TGR), Q962Y6; purified TGR, DTNB reduction, TNB absorbance 405 nm; Potency, µM (doses to about 114 µM), inactives show at the highest dose activity change, negative = inhibition, hits mostly inhibitors; 360,000 tested, 3% active; further: on the % scale 0 is the no-effect control and ±100 the full control effect; nearly all actives have a fitted effect of over 60% in size
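Kinetic colorimetric format: TGR-catalysed, NADPH-driven DTNB reduction monitored via TNB absorbance. Enzyme dispensed at 20 nM; compound exposure 15 min at room temperature before reaction start.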
Pf growth 48h – Primary qHTS for delayed death inhibitors of the malarial parasite plastid, 48 hour incubation; Potency, µM (series often up to 28.7 µM), for inactives: at the highest dose activity change, negative = inhibition, hits mostly inhibitors; P. falciparum luciferase growth in erythrocytes, 48 h; 310,000 tested, 5.9% active; further: on the % scale 0 is the no-effect control and ±100 the full control effect
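First compound was added to culture medium, then infected red cells at 0.1% parasitemia and 2% hematocrit (final). After incubation at 37 C under 5% CO2, luciferase detection reagent was dispensed and light output recorded.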
AmpC detergent – qHTS Inhibitors of AmpC Beta-Lactamase (assay with detergent); P00811; AmpC hydrolysis of nitrocefin, absorbance 480 nm, 0.01% Triton; Potency, µM (doses to about 114 µM), without a hit: at the highest dose activity change, negative = inhibition, usual class: inhibitors; AID 485294, 2010; 370,000 tested, 0.041% active;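 further: 0% = no-compound wells and -100% = no-enzyme wells; nearly all actives have a fitted effect of over 25% in size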
Target sequence (P00811 whole entry, looked up): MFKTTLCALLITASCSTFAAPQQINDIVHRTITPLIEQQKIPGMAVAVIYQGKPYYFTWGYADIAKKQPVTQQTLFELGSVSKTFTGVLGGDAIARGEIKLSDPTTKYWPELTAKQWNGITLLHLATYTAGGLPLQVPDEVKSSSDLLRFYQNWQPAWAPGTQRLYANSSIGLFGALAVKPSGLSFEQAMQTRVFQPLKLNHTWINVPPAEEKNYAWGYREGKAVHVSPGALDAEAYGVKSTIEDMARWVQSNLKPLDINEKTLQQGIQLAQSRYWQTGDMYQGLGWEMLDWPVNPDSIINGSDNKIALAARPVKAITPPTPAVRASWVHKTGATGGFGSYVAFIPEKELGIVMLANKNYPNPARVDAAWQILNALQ
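AmpC (5.3 nM in the dispensed reagent) in 20 mM phosphate pH 7.0 with 0.01% (detergent screen) or 0.0001% Triton X-100 was preincubated with compounds for 15 min at room temperature. Nitrocefin was then added from an 800 uM solution, and hydrolysis was followed at 480 nm.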
AmpC inh no detg – qHTS Inhibitors of AmpC Beta-Lactamase (assay without detergent); P00811; AmpC nitrocefin hydrolysis, absorbance 480 nm, 0.0001% Triton; Potency, µM (highest dose often 57.1 µM), for inactives: at the top dose activity change, negative = inhibition, hits mostly inhibitors; 330,000 tested, 0.52% active;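 further: plate controls were no compound for no effect and no enzyme for full effect; nearly all actives have a fitted effect of over 20% in size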
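AmpC (5.3 nM in the dispensed reagent) in 20 mM phosphate pH 7.0 with 0.01% (detergent screen) or 0.0001% Triton X-100 was preincubated with compounds for 15 min at room temperature. Nitrocefin was then added from an 800 uM solution, and hydrolysis was followed at 480 nm.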
SARS PLP yeast – qHTS of Yeast-based Assay for SARS-CoV PLP | S. cerevisiae expressing SARS-CoV PLpro, growth rescue | Potency, µM (doses to about 32.9 µM), inactives show at the top dose activity, positive = growth rescue, actives largely listed as activators | 330,000 tested, 0.19% active | AID 485353, 2010; calls by dose curve; further: 0% is about no effect; nearly all actives have a fitted effect of over 55% in size
Pf growth 96h – Primary qHTS for delayed death inhibitors of the malarial parasite plastid, 96 hour incubation; P. falciparum luciferase reporter growth, 96 h; Potency, µM (highest dose often 28.7 µM), without a hit: at the highest dose activity change, negative = inhibition, actives largely listed as inhibitors; 320,000 tested, 6.9% active; AID 504834, 2011; further: on the % scale 0 is the no-effect control and ±100 the full control effect
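Plates of compound plus infected erythrocytes (2% hematocrit, 0.05% parasitemia final) incubate 96 hours, 37 C, 5% CO2. Detection reagent added; reduced luminescence from the parasites' luciferase reporter flags inhibition.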
Active calls of the source: *; ? = inconclusive; / = no result shown; [ ] = another dose, or the depositor's remark. Unless noted, the call rests on the fitted dose curve; in most records, active means well fitted curve in the direction sought with a large enough effect; inconclusive means small, poorly fitted or top-dose-only effect, or another doubt; inactive means no such curve, though single readings can be large; an effect the other way counts as inactive or inconclusive. Potency means the concentration at half of the fitted maximal effect.

SMILES	Sm TGR inh	Pf growth 48h	AmpC detergent	AmpC inh no detg	SARS PLP yeast	Pf growth 96h
CC(C)=CCOc1ccc2c(C)c(CC(=O)N3C[C@H]4C[C@@H](C3)c3cccc(=O)n3C4)c(=O)oc2c1C	-17%	?	?	298%	4%	9.3µM*
Cc1ccccc1S(=O)(=O)NC1OC(=O)C(Cl)=C1Cl (configuration not stated)	3.2µM*	40%	0%	-33%	-2%	9%
C[C@@]12C(=O)Nc3ccc(Cl)cc3C(=O)N1[C@H]1c3cc(Br)ccc3OC[C@@H]1[C@@H]2c1ccccc1	/	/	/	-10%	-4%	/
CCO[C@@H]1OC(C(=O)O)=C[C@H](C2CC2)[C@H]1CCCO	-13%	20%	-8%	-12%	0%	29%
Cc1ccc(C)c(S(=O)(=O)C(C#N)c2nc3ccccc3nc2N2CC(C)OC(C)C2)c1 (configuration not stated)	2%	13µM*	-9%	-16%	-16%	-24%
Cc1ccc(C)c(S(=O)(=O)C(C#N)c2nc3ccccc3nc2N2CCCC2)c1 (configuration not stated)	-12%	?	-7%	-21%	7%	25%
CN1CCN(CC(=O)N2CCn3c4c(c5cc(C6CCCCC6)ccc53)CCCC42)CC1 (configuration not stated)	-1%	7.4µM*	0%	145%	-15%	?
O=C(CSc1nc2ccc(Nc3nc(N4CCOCC4)nc(N4CCOCC4)n3)cc2s1)Nc1ccccc1Cl	1%	12µM*	-10%	-11%	1%	2.6µM*
COc1ccc(NC(=O)C2CCC(CNS(=O)(=O)c3cccs3)CC2)cc1 (configuration not stated)	-3%	4%	-1%	-15%	1%	13µM*
CC[n+]1ccc(C)c2cc(P(=O)(c3ccccc3)c3ccccc3)ccc21	-6%	13µM*	0%	55%	-5%	?
CC(C)CSc1nc(N2CCOCC2)c2c(c1C#N)CC(C)(C)SC2	-1%	9.3µM*	?	-6%	-5%	?
Cc1ccc(F)c(NC(=O)c2c(-c3ccccc3)noc2C)c1	3%	2%	3%	-17%	1%	38%
CCN(Cc1ccncc1)Cc1nc(CC2CC2)no1	-36%	-5%	7%	-8%	0%	44%
CCCCNC(=O)CCC1N=C2c3ccccc3N=C(SCC(=O)NCCc3ccc(OC)c(OC)c3)N2C1=O (configuration not stated)	6%	/	0%	/	/	/
O=C(Nc1ccccc1C(F)(F)F)C1CCN(C(=O)Cc2ccccc2)CC1	2%	7%	-2%	25%	-1%	-20%
CCOC(=O)C1CCCN(S(=O)(=O)c2cc(OCC(=O)NC3CCCCC3)c(C)cc2Cl)C1 (configuration not stated)	3%	/	-19%	54%	-3%	0.47µM*
O=C(CSc1nc2ccccc2c(=O)n1-c1ccccc1)N1CCc2ccccc2C1	-7%	?	?	-4%	-24%	2.6µM*
Cc1nnc(NC(=O)C2CCN(S(=O)(=O)c3cc([N+](=O)[O-])ccc3Cl)CC2)o1	35µM*	-21%	1%	-21%	-3%	8%
COc1ccc(-c2c[n+]3c(n2-c2ccccc2)SCC3)cc1	-2%	?	1%	-15%	2%	?
CN1C(=O)C2CCCCN2c2ccc(C(=O)NCc3ccccc3Br)cc21 (configuration not stated)	1%	/	-2%	/	/	/
CCOc1ccc(NC(=O)c2ccco2)cc1S(=O)(=O)N1CCCC1	-28%	?	-5%	-10%	-1%	?
CCN(C(=O)C1CCN(S(=O)(=O)c2ccc3c(c2)CCCN3C(C)=O)CC1)c1cccc(C)c1	9%	/	6%	/	/	/
NC(=O)C1CCN(c2nc(-c3cccc([N+](=O)[O-])c3)cs2)CC1	/	?	/	/	/	-19%
Cc1ccc2oc(C(=O)Nc3c(C(=O)Nc4cccc(Cl)c4)oc4ccccc34)cc(=O)c2c1	-1%	/	21%	/	/	/
COc1cc2c(cc1OC)C(c1ccccc1)N(C(=O)CCl)CC2 (configuration not stated)	4µM*	?	2%	-13%	-2%	?
SMILES	Sm TGR inh	Pf growth 48h	AmpC detergent	AmpC inh no detg	SARS PLP yeast	Pf growth 96h
CCOC(=O)c1[nH]c(C)c(CCC(=O)Nc2cc(Cl)c(OC)cc2OC)c1C	-29%	/	-11%	/	/	/
COc1cccc(OC)c1OCCCCN1CCCCC1	-14%	?	-3%	28%	-10%	13µM*
Cc1ccc(C)c(N2N=C(C(=O)Nc3cccc(S(=O)(=O)N4CCCCC4)c3)CCC2=O)c1	-4%	4.7µM*	-2%	111%	1%	4.7µM*
CC(C)[N+](C)(CCOC(=O)C1c2ccccc2Oc2ccccc21)C(C)C	18%	?	4%	41%	0%	0.015µM*
CCN1CCN(c2oc(-c3ccccc3)nc2S(=O)(=O)c2ccc(C)cc2)CC1	-11%	13µM*	-15%	178%	0%	12µM*
Cc1ccc(C(=O)COC(=O)C(C)N2C(=O)C3C4CCC(C4)C3C2=O)cc1 (configuration not stated)	2%	10%	-6%	28%	-8%	8.3µM*
COc1ccccc1CNC(=O)c1ccc(C)c(-n2cnc3cccnc32)c1	3%	/	4%	/	/	/
O=C(CSc1nccn1-c1ncc(C(F)(F)F)cc1Cl)c1ccc(Cl)cc1	-11%	120%	-4%	-19%	3%	116%
O=C(N/N=C/C=C\c1ccccc1[N+](=O)[O-])c1cccs1	-15%	17%	-10%	-44%	-8%	2.9µM*
CC(C)C1C(=O)Nc2ccc(S(=O)(=O)NCCc3ccc(Cl)cc3)cc21 (configuration not stated)	13%	/	28%	/	/	/
COC(=O)[C@]1(C)N[C@H](c2ccc(-c3ccc(Cl)c(Cl)c3)c(OC)c2)[C@@H]2C(=O)N(C)C(=O)[C@@H]21	?	5.2µM*	-1%	198%	0%	3.3µM*
Cn1c(=O)c(NCCO)c2c3c(cccc31)C(=O)c1ccccc1-2	-4%	23%	-1%	22%	-2%	-8%
CCCOC(=O)/C(=C\C=C\c1ccco1)NC(=O)c1ccccc1	8.9µM*	-12%	3%	-48%	-3%	57%
